The structures appear in SMILES notation. Hit rate of the full screen: of about 220,000 compounds, about 3,300 (1.5%) were called active. Many of the other results were omitted from the sample, so actives are more common in it than they were. Unmarked numbers belong to inactive results.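 The calls were made as follows: active = compounds that cut the protein-peptide binding signal by more than 50% relative to plate controls in a single-dose test; inactive = the rest.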

The target of the experiment is Induced myeloid leukemia cell differentiation protein Mcl-1 (Homo sapiens) (UniProt Q07820). As to the kind of experiment: disruptors of Mcl-1 and Noxa BH3 peptide – biochemical, TR-FRET, 1536-well, primary screen (AID 1022).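 Also: His-tagged Mcl-1 with rhodamine Noxa BH3 peptide and terbium anti-His antibody; 0% = Mcl-1 plus Noxa peptide wells and 100% = peptide-only wells.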 The note with it: TR-FRET Mcl-1/Noxa peptide binding, 2 h; at 21.7 µM; stronger effect = higher value.
Chain of Induced myeloid leukemia cell differentiation protein Mcl-1 (Homo sapiens) (Q07820 whole entry, looked up): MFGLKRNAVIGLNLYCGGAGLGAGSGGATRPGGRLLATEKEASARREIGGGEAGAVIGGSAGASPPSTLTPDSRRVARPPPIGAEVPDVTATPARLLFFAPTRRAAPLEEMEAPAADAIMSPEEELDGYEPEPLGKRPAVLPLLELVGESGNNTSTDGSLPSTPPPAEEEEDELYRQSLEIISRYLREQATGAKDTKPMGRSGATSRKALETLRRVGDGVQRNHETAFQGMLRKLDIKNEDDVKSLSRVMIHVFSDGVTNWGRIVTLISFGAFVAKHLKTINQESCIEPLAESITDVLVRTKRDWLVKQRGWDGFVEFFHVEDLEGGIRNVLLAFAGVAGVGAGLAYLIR
In general, inhibition refers to the relative decrease from the control value, in per cent. With `CCNC(=S)N1CCN(CCN=CC2=C(O)CC(C)(C)CC2=O)CC1`, the inhibition was 7.49%.

In the case of `O=C(Cc1ccccc1)NCc1ccc(F)cc1`, the inhibition is -0.05%.

In the case of `CC(=O)Nc1ccc(NC(=S)NC(=O)/C=C/c2ccccc2)cc1`, the inhibition is 3.86%.

For `CC(NC(=O)C(=O)Nc1nccs1)c1ccccc1` (centres undefined), the inhibition is -15.7%.

On to `Cc1ccc(/C=C/C(=O)Nc2cc(S(=O)(=O)N3CCCCCC3)ccc2OCC(F)(F)F)o1`, for which the inhibition is 22.8%.

Regarding `CC(C)CCN1NC2(CCC(C)CC2)NC1=S` (centres undefined), the inhibition is 10.8%.

As to `CC1=C/C(=N\OS(=O)(=O)c2ccccc2)C=CC1=O`, the inhibition was 61.2% (active).

On to `CCCSc1nc2c(c(=O)n(C)c(=O)n2C)n1Cc1ccc(C)cc1`, for which the inhibition was -4.96%.

As to `Cc1ccc(N2C(=O)CC(Sc3ncn[nH]3)C2=O)cc1` (centres undefined), the inhibition is -10.1%.

Consider `COC(=O)c1cccc(NS(C)(=O)=O)c1`, for which the inhibition was -15.1%.

As to `O=C(CSc1nc2ccccc2s1)Nc1ccc(C(=O)O)cc1`, the inhibition was 2.75%.

In the case of `COc1ccc(NC(=S)NCC2CCN(c3ccc(OC)cc3)C2)cc1` (centres undefined), the inhibition is 67.3% (active).

Consider `C=CCn1c(SCC(=O)CC(=O)OCC)nc2cc(C(=O)N3CCC(C(N)=O)CC3)ccc2c1=O`, for which the inhibition is -5.71%.

Turning to `O=C(Cn1nnc(N2CCCCC2)n1)c1ccc(Cl)c(Cl)c1`, the inhibition was 13.1%.

`O=C(Cn1nnc(-c2ccccc2)n1)NCc1ccccc1`: the inhibition was -34.6%.

With `Cc1nc(-c2ccc(Cl)cc2)sc1C(=O)NN`, the inhibition was -14.8%.

For the compound `COc1ccc(NC(=O)/C(Cl)=C(/Cl)S(=O)Cc2ccc(C)cc2)cn1` (centres undefined), the inhibition is 65.8% (active).

In the case of `Oc1ccc(N=Nc2nccs2)c(O)c1`, the inhibition was -33.2%.

Take `Cc1ccc(C(=O)N/C(=C\c2ccco2)C(=O)NC2CCS(=O)(=O)C2)cc1` (centres undefined): the inhibition was 2.28%.

For the compound `Cc1ccc(C(=O)Nc2cccc3ncccc23)cc1[N+](=O)[O-]`, the inhibition was 10.6%.

On to `COc1ccc(-c2ccc(OC(=O)NC3CCS(=O)(=O)C3)cc2)cc1` (centres undefined), for which the inhibition was -3.15%.

For `COC(=O)CC1=NN(c2ccccc2)C(=O)C1`, the inhibition was 19.1%.

Take `c1ccc(CSc2nnc(-c3ccco3)c(-c3ccco3)n2)cc1`: the inhibition is 108% (active).

`Cc1cc(OCCCN2CCN(Cc3ccccc3)CC2)ccc1[N+](=O)[O-]`: the inhibition is 27.1%.

`Cc1ccc(S(=O)(=O)NNC(=S)NC(C)(C)C)cc1`: the inhibition was -14.3%.

Take `CC(CO)(CO)NC(=O)c1ccc(=O)[nH]n1`: the inhibition was 4.69%.

As for `CCCCN(CC)CCCNC(=O)c1ccc(CSc2nc3ccncc3[nH]2)cc1`, the inhibition was 63% (active).

With `CN(C)c1ccc(Nc2c3c4c(cccc4n(C)c2=O)C(=O)c2ccccc2-3)cc1`, the inhibition is 104% (active).

`O=[N+]([O-])c1cc(Cl)cc(/C=N/NC(=S)Nc2cc(S(=O)(=O)N3CCOCC3)ccc2Cl)c1O`: the inhibition is 100% (active).

As for `N#C/C(=C/c1ccc(-c2ccccc2[N+](=O)[O-])o1)C(=O)NCCN1CCCCC1`, the inhibition is 26.3%.

Consider `CN(C)NC(=O)c1csnc1-c1c(Cl)cccc1Cl`, for which the inhibition is 8.82%.

With `CC(NC(=S)Nc1ccccc1)C(c1cccs1)N1CCOCC1` (centres undefined), the inhibition was -2.6%.

For `C=C(C)CNC(=S)Nc1ccc(S(=O)(=O)Nc2cnc3ccccc3n2)cc1`, the inhibition was 6.78%.

On to `CCN(CC)CCN(C(=O)c1cccc([N+](=O)[O-])c1)c1nc2ccc(OC)cc2s1`, for which the inhibition was 19.8%.

Take `COc1ccc(NC(=O)/C(C#N)=C\c2cc(OC)c(OCc3ccc(C(=O)O)cc3)cc2Br)cc1`: the inhibition is 61.8% (active).

For `O=C(Nc1n[nH]c(C(F)(F)F)n1)c1cccs1`, the inhibition is 1.44%.

With `CC(C)Oc1ccc(CCC(=O)NNC(=S)NCc2ccccc2)cc1`, the inhibition was 0.21%.

As to `CCn1cc(C(=O)N2CCN(Cc3ccc4c(c3)OCO4)CC2)c2cc(OC)c(OC)cc2c1=O`, the inhibition is 4.25%.

On to `C=CCC(Nc1ccccc1)c1cccc(OC)c1OC` (centres undefined), for which the inhibition is 5.76%.

As to `Cc1c(NC(=O)C(=O)N/N=C/c2cccs2)c(=O)n(-c2ccccc2)n1C`, the inhibition was -17.4%.

In the case of `CC(C)(C)n1cnnc1Sc1ccc([N+](=O)[O-])cn1`, the inhibition was 2.83%.

Take `Cc1nc(CNS(=O)(=O)c2cc([N+](=O)[O-])ccc2C)cs1`: the inhibition was -0.49%.

As to `COc1ccc(NC(=O)Nc2ccc3nsnc3c2)cc1`, the inhibition was 20.7%.

For `CC(=O)NC(CC(=O)Nc1nccs1)c1ccccc1` (centres undefined), the inhibition was -8.98%.

Consider `Cc1ccc(N2C(=O)CC(Nc3cccc4ccccc34)C2=O)cc1` (centres undefined), for which the inhibition is -23%.

Take `Nc1ccccc1Sc1ccc(C(F)(F)F)cc1[N+](=O)[O-]`: the inhibition is -1.26%.

Turning to `CCN(CC)C(=O)c1ccc(O)c(OC)c1`, the inhibition is 4.61%.

As to `C/C(=N/NC(=O)c1ccn(C)n1)c1ccncc1`, the inhibition was -1.7%.

For the compound `CN(C)S(=O)(=O)c1cccc(-c2nn(-c3ccccc3)cc2/C=C2\SC(=S)N(CC(=O)O)C2=O)c1`, the inhibition was 74.1% (active).

On to `Oc1ccc(/C=N/N(Cc2ccccc2)c2ccccc2)cc1`, for which the inhibition was 27%.

Consider `O=C(Cc1ccccc1)N1N=C(c2ccncc2)CC1(O)C(F)(F)F` (centres undefined), for which the inhibition was -12.4%.

Turning to `CN(C)c1ccc(C(CNC(=O)c2ccc(F)cc2)c2c[nH]c3ccccc23)cc1` (centres undefined), the inhibition is 75.8% (active).

Take `Cc1ccc(S(=O)(=O)N(C)C)cc1NC(=O)c1n[nH]c(=O)c2ccccc12`: the inhibition was -4.07%.

Regarding `O=[N+]([O-])c1cc(Br)c(O)c(/C=N/Nc2nc3ccccc3s2)c1`, the inhibition is 79.4% (active).

On to `Cc1ccc(C2Nc3ccccc3C(=O)N2CCN2CCNC2=O)cc1` (centres undefined), for which the inhibition was -12.9%.

Turning to `O=C(Nc1cccc(C(F)(F)F)c1)c1cnccn1`, the inhibition was 3.57%.

As to `CCN1CCN(c2nc(Nc3cccc(F)c3)nc(N)c2[N+](=O)[O-])CC1`, the inhibition was 56.7% (active).

With `CC1=CC(C)(C)NC(=S)N1NC(=O)c1ccccc1Cl`, the inhibition is 5.81%.

On to `CCCCCn1c(=O)c(C(=O)OCC)c(Cl)c2ccccc21`, for which the inhibition is -2.04%.

As for `Nc1c(C(=O)c2cccs2)sc2nsc(SCCN3CCCCC3)c12`, the inhibition was -16.9%.

`NC(=O)N/N=C\c1cccs1`: the inhibition is -22.2%.

Turning to `Clc1ccccc1CSc1nnc(-c2ccco2)c(-c2ccco2)n1`, the inhibition is 109% (active).

With `COc1ccc(/C=N/n2nnnc2N)cc1OC`, the inhibition is -6.77%.

As for `Cc1cc(C)n(C(=O)c2ccc(S(=O)(=O)N3CCCC3)cc2)n1`, the inhibition is 7.15%.

The values are drawn from PubChem BioAssay AID1022 (Emory University Molecular Libraries Screening Center, 2008).
